What was measured:
Test in all cases: DAPPL (digital affinity profiling via proximity ligation, sequencing); 10 mM Tris-HCl pH 7.5, 50 mM NaCl, 1 mM DTT, 4% glycerol, room temperature, 30 min; GST-TFs on glutathione beads, 16-mer random dsDNA library, 0.1% formaldehyde crosslink after washing; high values mean tight binding
Conditions in all cases: protein: recombinant; tags: N-terminal GST; dsDNA, one strand shown
ERF = target: T1, ERF (Homo sapiens, UniProt P50548 1-548)
T1 sequence: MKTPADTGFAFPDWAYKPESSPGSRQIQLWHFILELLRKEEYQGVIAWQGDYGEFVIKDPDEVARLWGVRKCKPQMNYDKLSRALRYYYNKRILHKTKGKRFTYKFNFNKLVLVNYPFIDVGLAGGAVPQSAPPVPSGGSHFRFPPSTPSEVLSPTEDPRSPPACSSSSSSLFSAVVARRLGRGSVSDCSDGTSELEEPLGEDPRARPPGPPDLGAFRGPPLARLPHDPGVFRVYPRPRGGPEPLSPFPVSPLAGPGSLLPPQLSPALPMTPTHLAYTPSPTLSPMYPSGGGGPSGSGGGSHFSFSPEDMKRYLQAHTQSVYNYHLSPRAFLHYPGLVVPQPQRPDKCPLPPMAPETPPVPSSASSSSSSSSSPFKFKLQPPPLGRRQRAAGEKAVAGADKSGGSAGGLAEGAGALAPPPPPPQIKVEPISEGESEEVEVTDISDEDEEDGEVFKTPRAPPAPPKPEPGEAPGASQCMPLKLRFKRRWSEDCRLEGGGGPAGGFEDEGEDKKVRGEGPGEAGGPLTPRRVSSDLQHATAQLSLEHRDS
How it was run: (§1)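 GST fusions of human transcription factors were expressed in yeast and captured with glutathione beads. Once given DNA barcodes and pooled alongside a tag-only sample, they were incubated for 30 min at room temperature with 200 nmole of a random double-stranded 16-mer DNA library in Tris/NaCl/DTT/glycerol buffer, then washed, crosslinked (0.1% formaldehyde), proximity-ligated, PCR-amplified and sequenced on an Illumina NextSeq500. The binding signal of each hexamer is its read frequency for a factor divided by its frequency for the tag-only sample.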

ETV3L = target: T2, ETV3L (Homo sapiens, UniProt Q6ZN32 1-361)
T2 sequence: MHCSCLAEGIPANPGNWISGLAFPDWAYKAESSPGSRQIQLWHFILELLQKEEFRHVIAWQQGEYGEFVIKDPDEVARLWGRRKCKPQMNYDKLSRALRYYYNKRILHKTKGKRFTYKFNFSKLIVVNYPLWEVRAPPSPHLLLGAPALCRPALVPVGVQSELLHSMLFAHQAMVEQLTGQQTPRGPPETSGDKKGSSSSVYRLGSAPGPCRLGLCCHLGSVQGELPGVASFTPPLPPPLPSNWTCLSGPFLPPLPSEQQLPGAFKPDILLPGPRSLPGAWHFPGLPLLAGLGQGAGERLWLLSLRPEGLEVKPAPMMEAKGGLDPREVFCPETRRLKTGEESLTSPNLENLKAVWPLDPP
How it was run: as §1

ETS2 = target: T3, ETS2 (Homo sapiens, UniProt P15036 1-469)
T3 sequence: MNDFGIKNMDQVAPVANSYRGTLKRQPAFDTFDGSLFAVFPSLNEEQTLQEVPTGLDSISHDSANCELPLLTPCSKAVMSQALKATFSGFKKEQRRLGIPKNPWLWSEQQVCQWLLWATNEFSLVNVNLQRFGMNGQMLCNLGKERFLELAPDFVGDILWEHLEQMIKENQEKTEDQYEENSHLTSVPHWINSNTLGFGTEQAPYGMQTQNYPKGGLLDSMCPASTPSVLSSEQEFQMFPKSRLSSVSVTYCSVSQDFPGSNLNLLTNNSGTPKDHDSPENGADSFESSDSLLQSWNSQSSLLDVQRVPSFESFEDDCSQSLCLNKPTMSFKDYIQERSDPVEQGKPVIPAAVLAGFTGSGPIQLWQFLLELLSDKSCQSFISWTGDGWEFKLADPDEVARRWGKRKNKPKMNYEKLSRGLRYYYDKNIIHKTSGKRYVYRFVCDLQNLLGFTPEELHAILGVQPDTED
How it was run: as §1

SPDEF = target: T4, SPDEF (Homo sapiens, UniProt O95238 1-335)
T4 sequence: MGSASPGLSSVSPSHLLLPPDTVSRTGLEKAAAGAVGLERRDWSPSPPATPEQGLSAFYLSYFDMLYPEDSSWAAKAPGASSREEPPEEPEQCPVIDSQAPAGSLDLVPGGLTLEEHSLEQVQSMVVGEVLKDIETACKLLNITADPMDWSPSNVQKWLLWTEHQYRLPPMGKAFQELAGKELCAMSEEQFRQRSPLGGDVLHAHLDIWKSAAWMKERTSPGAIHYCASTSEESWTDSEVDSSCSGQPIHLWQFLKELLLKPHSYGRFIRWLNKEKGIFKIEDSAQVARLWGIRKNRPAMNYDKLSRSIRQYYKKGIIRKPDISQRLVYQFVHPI
How it was run: as §1

ETV7 = target: T5, ETV7 (Homo sapiens, UniProt Q9Y603 1-341)
T5 sequence: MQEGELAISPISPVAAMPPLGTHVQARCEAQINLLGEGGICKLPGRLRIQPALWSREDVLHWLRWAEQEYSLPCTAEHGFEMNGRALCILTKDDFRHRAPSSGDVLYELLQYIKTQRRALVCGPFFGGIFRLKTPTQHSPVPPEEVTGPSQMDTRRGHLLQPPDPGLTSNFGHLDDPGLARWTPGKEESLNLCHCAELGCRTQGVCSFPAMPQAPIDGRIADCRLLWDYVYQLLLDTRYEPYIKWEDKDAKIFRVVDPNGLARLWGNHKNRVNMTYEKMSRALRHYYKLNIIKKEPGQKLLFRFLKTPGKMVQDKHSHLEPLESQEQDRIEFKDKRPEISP
How it was run: as §1

ELF5 = target: T6, ELF5 (Homo sapiens, UniProt Q9UKW6-2 1-255)
T6 sequence: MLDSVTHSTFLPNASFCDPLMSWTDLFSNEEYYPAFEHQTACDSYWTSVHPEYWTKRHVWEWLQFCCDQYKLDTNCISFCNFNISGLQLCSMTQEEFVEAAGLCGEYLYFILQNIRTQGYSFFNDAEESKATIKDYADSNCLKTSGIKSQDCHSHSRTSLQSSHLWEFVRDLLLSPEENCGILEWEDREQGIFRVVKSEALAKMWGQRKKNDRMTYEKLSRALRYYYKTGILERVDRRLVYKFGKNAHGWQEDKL
How it was run: as §1

ETV3 = target: T7, ETV3 (Homo sapiens, UniProt P41162-2 1-143)
T7 sequence: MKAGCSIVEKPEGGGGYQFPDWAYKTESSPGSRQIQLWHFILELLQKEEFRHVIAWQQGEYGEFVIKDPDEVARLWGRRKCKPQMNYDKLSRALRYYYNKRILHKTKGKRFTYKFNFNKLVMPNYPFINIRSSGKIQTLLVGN
How it was run: as §1

ETV6 = ETV6 (Homo sapiens, UniProt P41212 1-452)
Chain of ETV6 (P41212 whole entry): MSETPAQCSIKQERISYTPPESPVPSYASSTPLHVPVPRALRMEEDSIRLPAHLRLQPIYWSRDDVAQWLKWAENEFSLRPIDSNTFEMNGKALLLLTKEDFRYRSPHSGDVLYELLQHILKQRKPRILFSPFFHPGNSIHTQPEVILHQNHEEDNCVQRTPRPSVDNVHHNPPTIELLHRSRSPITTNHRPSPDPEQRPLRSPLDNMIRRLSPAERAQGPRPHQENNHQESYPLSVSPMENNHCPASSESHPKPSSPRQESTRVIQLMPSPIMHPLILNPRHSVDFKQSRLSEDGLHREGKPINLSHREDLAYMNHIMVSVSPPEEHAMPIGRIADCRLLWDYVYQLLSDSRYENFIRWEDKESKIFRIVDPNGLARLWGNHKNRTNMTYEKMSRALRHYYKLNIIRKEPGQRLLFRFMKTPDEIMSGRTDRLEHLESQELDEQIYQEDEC
How it was run: as §1

Sequence	binding signal (ERF)	binding signal (ETV3L)	binding signal (ETS2)	binding signal (SPDEF)	binding signal (ETV7)	binding signal (ELF5)	binding signal (ETV3)	binding signal (ETV6)
TCGCTA	1.16 fold enrichment (6-mer frequency, TF over GST control)	1.09 fold enrichment (6-mer frequency, TF over GST control)	1.06 fold enrichment (6-mer frequency, TF over GST control)	1.03 fold enrichment (6-mer frequency, TF over GST control)	1.12 fold enrichment (6-mer frequency, TF over GST control)	1.06 fold enrichment (6-mer frequency, TF over GST control)	1.01 fold enrichment (6-mer frequency, TF over GST control)	1.04 fold enrichment (6-mer frequency, TF over GST control)
GATATA	1.15 fold enrichment (6-mer frequency, TF over GST control)	1.18 fold enrichment (6-mer frequency, TF over GST control)	1.16 fold enrichment (6-mer frequency, TF over GST control)	1.32 fold enrichment (6-mer frequency, TF over GST control)	1.1 fold enrichment (6-mer frequency, TF over GST control)	1.13 fold enrichment (6-mer frequency, TF over GST control)	1.09 fold enrichment (6-mer frequency, TF over GST control)	1.12 fold enrichment (6-mer frequency, TF over GST control)
CAAAAC	1.28 fold enrichment (6-mer frequency, TF over GST control)	1.27 fold enrichment (6-mer frequency, TF over GST control)	1.27 fold enrichment (6-mer frequency, TF over GST control)	1.23 fold enrichment (6-mer frequency, TF over GST control)	1.23 fold enrichment (6-mer frequency, TF over GST control)	1.25 fold enrichment (6-mer frequency, TF over GST control)	1.18 fold enrichment (6-mer frequency, TF over GST control)	1.33 fold enrichment (6-mer frequency, TF over GST control)
CTAACA	1.29 fold enrichment (6-mer frequency, TF over GST control)	1.22 fold enrichment (6-mer frequency, TF over GST control)	1.21 fold enrichment (6-mer frequency, TF over GST control)	1.29 fold enrichment (6-mer frequency, TF over GST control)	1.16 fold enrichment (6-mer frequency, TF over GST control)	1.15 fold enrichment (6-mer frequency, TF over GST control)	1.14 fold enrichment (6-mer frequency, TF over GST control)	1.18 fold enrichment (6-mer frequency, TF over GST control)
TTCCGC	2.75 fold enrichment (6-mer frequency, TF over GST control)	2.9 fold enrichment (6-mer frequency, TF over GST control)	3.21 fold enrichment (6-mer frequency, TF over GST control)	2.77 fold enrichment (6-mer frequency, TF over GST control)	3.02 fold enrichment (6-mer frequency, TF over GST control)	4.41 fold enrichment (6-mer frequency, TF over GST control)	3.37 fold enrichment (6-mer frequency, TF over GST control)	3.62 fold enrichment (6-mer frequency, TF over GST control)
ATAGTA	1.23 fold enrichment (6-mer frequency, TF over GST control)	1.11 fold enrichment (6-mer frequency, TF over GST control)	1.06 fold enrichment (6-mer frequency, TF over GST control)	1.07 fold enrichment (6-mer frequency, TF over GST control)	1.3 fold enrichment (6-mer frequency, TF over GST control)	1.13 fold enrichment (6-mer frequency, TF over GST control)	1.15 fold enrichment (6-mer frequency, TF over GST control)	1.25 fold enrichment (6-mer frequency, TF over GST control)
ACGGAT	1.11 fold enrichment (6-mer frequency, TF over GST control)	1.23 fold enrichment (6-mer frequency, TF over GST control)	1.3 fold enrichment (6-mer frequency, TF over GST control)	1.94 fold enrichment (6-mer frequency, TF over GST control)	1.13 fold enrichment (6-mer frequency, TF over GST control)	1.34 fold enrichment (6-mer frequency, TF over GST control)	1.3 fold enrichment (6-mer frequency, TF over GST control)	1.22 fold enrichment (6-mer frequency, TF over GST control)
TTTGCC	1.31 fold enrichment (6-mer frequency, TF over GST control)	1.2 fold enrichment (6-mer frequency, TF over GST control)	1.32 fold enrichment (6-mer frequency, TF over GST control)	1.21 fold enrichment (6-mer frequency, TF over GST control)	1.26 fold enrichment (6-mer frequency, TF over GST control)	1.2 fold enrichment (6-mer frequency, TF over GST control)	1.32 fold enrichment (6-mer frequency, TF over GST control)	1.11 fold enrichment (6-mer frequency, TF over GST control)
